Data taken from PubChem BioAssay.
Active and inactive are the calls of the source.

Tests used:
[1] = tested on: PRMT1 (protein arginine N-methyltransferase 1); test: small molecules binding arginine methyltransferase PRMT1 – biochemical, small-molecule microarray, 635 nm fluorescence, primary screen (AID 1088); conditions: higher = more signal;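 also: binding of Prmt1 protein to compounds spotted on small-molecule microarray slides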
[2] = growth effects on S. cerevisiae YJM789 – YJM789 clinical isolate, OD600, 24 h, basal, primary screen (AID 1089); conditions: higher = more signal, called active from +8 up or from −8 down;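 also: growth of clinical yeast isolate S. cerevisiae YJM 789 seeded 1000 cells per well; test concentration not given here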
[3] = S. pombe growth modifiers, basal conditions – strain 972, OD600, 24 h, no modulator, primary screen (AID 1090);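 also: basal condition with compound alone and no growth modifier present; test concentration not given here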; conditions: S. pombe 972 growth, higher = more signal, called active from +8 up or from −8 down
[4] = budding yeast growth modifiers under rapamycin – strain BY4716, OD600, 96 h, primary screen (AID 1091); also: test concentration not given here; conditions: S. cerevisiae BY4716 + rapamycin, higher = more signal, called active from +8 up or from −8 down
[5] = target: Torsin-1A-interacting protein 2 (Homo sapiens) (UniProt Q8NFQ8); test: small molecules binding lysate-expressed LULL1 – cell lysate, human LULL1 lysate, 635/667 nm fluorescence, primary screen (AID 1092); conditions: small-molecule microarray, hLULL1 lysate binding, 635 nm fluorescence; higher = more signal;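 also: probe is lysate of COS7 cells overexpressing human LULL1; score merges per-feature 667 nm fluorescence with signal-to-noise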
[6] = optical density change of DRC41 E. coli – strain DRC41, OD650, 24 h, E. coli filamentation project, primary screen (AID 1093);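 also: MC1000 strain lacking acrAB efflux and sulA so SOS filamentation is blocked; test concentration not given here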; conditions: E. coli DRC41 growth, higher = more signal, called active from +8 up or from −8 down
[7] = probe aLefty2 binding to arrayed compounds – biochemical, biotinylated probe, 635/667 nm fluorescence, primary screen (AID 1094); conditions: small-molecule microarray, higher = more signal;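 also: score merges spot fluorescence near 667 nm with spot signal-to-noise ratio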
[8] = tested on: Noggin (protein binding on small-molecule microarray); test: small molecules binding Noggin protein – biochemical, 635/667 nm fluorescence, primary screen (AID 1095); conditions: 635 nm fluorescence, higher = more signal;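 also: score merges 667 nm feature fluorescence with signal to noise over triplicate slides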
[9] = target: Neurogenic locus notch homolog protein 3 (Homo sapiens) (UniProt Q9UM47); test: small molecules binding NOTCH3 protein – biochemical, 635/667 nm fluorescence, primary screen (AID 1096); conditions: small-molecule microarray, 635 nm fluorescence, higher = more signal
[10] = probe aEGFR binding to arrayed compounds – biochemical, biotinylated probe, 635/667 nm fluorescence, primary screen (AID 1097); conditions: small-molecule microarray, higher = more signal;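 also: probe is a biotinylated anti-EGFR antibody binding compounds printed on slides; score combines fluorescence near 667 nm and signal to noise of each spot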
[11] = tested on: Plasmodium falciparum Sir2 (PF13_0152, Sir2A); test: Plasmodium falciparum Sir2A binding compounds – biochemical, small-molecule microarray, 635 nm fluorescence, primary screen (AID 1098); conditions: fluorescence 635 nm, higher = more signal;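 also: score merges spot fluorescence intensity with its signal-to-noise ratio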
[12] = probe aDKK1 binding to arrayed compounds – biochemical, biotinylated probe, 635/667 nm fluorescence, primary screen (AID 1099); conditions: small-molecule microarray, higher = more signal;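 also: score merges 667nm spot fluorescence with signal to noise across triplicate slides; reference of the scale not given here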
[13] = probe aCHRDL2 binding to arrayed compounds – biochemical, biotinylated probe, 635/667 nm fluorescence, primary screen (AID 1100); conditions: small-molecule microarray, higher = more signal
[14] = change in splice reporter luminescence, either direction, cell-based, HEK293, spliceosome inhibition project, primary screen (AID 1101); conditions: HEK293 splicing luciferase reporter, 24 h, higher = more signal, called active from +8 up or from −8 down;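 also: HEK293 cells carrying a splicing-competent luciferase reporter gene; test concentration not given here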
[15] = target: Fibroblast growth factor 10 (Homo sapiens) (UniProt O15520); test: compounds binding fibroblast growth factor 10 – biochemical, small-molecule microarray, 635 nm fluorescence, primary screen (AID 1102); conditions: FGF10 binding, fluorescence 635 nm, higher = more signal
[16] = tested on: glycogen synthase kinase-3 (GSK3A per assay name; protocol says GSK3B); test: compounds binding glycogen synthase kinase-3 – biochemical, small-molecule microarray, 635 nm fluorescence, GSK3A, primary screen (AID 1103); conditions: fluorescence 635 nm, higher = more signal; also: the record names both GSK3A and GSK3B
[17] = target: Epidermal growth factor receptor (Homo sapiens) (UniProt P00533); test: compounds binding epidermal growth factor receptor – biochemical, small-molecule microarray, 635 nm fluorescence, primary screen (AID 1104); conditions: EGFR binding, higher = more signal;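 also: score merges 667 nm emission intensity with spot signal to noise over triplicate slides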
[18] = target: Follistatin-related protein 3 (Homo sapiens) (UniProt O95633); test: compounds binding follistatin-related protein 3 – biochemical, small-molecule microarray, 635 nm fluorescence, primary screen (AID 1105); conditions: FSTL3 binding, higher = more signal;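 also: score merges emission near 667 nm and signal to noise per printed spot across three slides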
[19] = target: Dickkopf-related protein 1 (Homo sapiens) (UniProt O94907); test: small molecules binding DKK1 protein – biochemical, small-molecule microarray, 635 nm fluorescence scan, primary screen (AID 1106); conditions: higher = more signal;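 also: score merges emission near 667 nm with signal to noise over three replicate slides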
[20] = tested on: Inhibin beta A chain (activin A); test: small molecules binding activin A – biochemical, small-molecule microarray, 635 nm fluorescence scan, primary screen (AID 1107); conditions: INHBA, higher = more signal;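 also: mouse activin A protein probed at 4.33 µg/mL on printed slides; score merges bound-protein fluorescence near 667 nm with spot signal-to-noise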

Chain of Neurogenic locus notch homolog protein 3 (Homo sapiens) (Q9UM47 whole entry, looked up): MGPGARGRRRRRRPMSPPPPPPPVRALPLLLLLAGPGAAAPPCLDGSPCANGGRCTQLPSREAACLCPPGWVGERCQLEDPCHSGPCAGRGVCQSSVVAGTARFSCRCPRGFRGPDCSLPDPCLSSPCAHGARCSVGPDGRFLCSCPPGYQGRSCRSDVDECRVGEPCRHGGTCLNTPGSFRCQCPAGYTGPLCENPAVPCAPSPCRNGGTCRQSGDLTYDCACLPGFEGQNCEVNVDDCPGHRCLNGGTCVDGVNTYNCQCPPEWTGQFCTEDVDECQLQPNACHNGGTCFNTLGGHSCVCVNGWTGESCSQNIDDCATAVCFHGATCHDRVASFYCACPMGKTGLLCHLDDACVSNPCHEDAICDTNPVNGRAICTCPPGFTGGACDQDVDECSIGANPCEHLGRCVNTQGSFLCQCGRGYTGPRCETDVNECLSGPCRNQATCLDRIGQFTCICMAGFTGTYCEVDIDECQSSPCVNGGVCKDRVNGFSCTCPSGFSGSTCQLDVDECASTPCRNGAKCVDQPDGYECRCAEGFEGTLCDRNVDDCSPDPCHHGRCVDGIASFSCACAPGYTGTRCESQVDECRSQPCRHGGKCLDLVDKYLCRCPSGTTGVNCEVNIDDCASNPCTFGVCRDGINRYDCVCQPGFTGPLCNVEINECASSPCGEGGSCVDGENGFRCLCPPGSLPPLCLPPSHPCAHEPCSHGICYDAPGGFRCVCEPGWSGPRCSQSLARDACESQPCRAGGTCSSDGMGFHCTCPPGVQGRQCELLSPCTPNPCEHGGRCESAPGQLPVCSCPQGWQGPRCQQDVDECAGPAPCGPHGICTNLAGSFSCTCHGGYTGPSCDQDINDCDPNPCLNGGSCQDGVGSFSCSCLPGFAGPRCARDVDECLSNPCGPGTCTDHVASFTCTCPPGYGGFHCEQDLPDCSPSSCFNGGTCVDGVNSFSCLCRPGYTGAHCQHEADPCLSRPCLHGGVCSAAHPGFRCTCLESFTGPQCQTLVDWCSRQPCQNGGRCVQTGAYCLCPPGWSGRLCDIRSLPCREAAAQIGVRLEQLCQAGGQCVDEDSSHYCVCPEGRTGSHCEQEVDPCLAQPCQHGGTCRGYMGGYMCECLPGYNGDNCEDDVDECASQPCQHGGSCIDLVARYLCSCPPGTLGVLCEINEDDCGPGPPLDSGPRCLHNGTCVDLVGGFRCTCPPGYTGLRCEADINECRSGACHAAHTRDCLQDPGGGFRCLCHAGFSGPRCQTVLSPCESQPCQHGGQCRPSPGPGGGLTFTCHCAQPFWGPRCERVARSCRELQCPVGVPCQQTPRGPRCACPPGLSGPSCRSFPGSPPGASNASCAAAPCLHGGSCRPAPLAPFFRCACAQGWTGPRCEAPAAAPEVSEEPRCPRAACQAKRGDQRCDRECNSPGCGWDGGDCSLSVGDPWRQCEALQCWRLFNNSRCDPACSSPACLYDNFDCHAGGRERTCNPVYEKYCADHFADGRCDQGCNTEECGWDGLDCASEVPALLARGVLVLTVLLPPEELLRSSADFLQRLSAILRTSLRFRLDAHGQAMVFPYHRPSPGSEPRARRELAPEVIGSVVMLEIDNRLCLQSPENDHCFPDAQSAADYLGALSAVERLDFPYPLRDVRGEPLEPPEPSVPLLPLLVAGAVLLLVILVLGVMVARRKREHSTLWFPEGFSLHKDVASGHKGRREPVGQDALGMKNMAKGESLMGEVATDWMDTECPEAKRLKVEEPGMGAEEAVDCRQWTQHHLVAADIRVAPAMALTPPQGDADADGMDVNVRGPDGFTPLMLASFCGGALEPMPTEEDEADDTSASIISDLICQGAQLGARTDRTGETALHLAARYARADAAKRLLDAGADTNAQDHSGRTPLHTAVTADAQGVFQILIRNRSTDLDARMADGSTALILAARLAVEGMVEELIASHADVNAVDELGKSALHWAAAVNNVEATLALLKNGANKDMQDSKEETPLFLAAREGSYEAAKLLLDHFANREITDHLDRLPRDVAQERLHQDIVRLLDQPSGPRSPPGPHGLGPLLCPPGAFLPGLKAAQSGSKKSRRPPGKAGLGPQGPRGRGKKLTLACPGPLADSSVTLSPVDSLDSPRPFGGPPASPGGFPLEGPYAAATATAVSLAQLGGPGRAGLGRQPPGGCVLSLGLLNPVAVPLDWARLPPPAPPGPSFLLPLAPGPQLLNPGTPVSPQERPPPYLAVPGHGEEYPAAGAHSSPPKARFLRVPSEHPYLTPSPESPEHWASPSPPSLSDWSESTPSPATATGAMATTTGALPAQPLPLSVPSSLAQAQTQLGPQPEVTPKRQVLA
Chain of Dickkopf-related protein 1 (Homo sapiens) (O94907 whole entry, looked up): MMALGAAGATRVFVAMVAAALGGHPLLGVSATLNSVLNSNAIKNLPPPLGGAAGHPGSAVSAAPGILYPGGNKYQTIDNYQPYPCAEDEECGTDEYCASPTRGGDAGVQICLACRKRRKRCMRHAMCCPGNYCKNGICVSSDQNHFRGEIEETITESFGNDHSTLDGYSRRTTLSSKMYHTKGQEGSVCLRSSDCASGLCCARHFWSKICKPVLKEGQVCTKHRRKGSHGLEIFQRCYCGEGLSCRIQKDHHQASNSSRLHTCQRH
Chain of Epidermal growth factor receptor (Homo sapiens) (P00533 whole entry, looked up): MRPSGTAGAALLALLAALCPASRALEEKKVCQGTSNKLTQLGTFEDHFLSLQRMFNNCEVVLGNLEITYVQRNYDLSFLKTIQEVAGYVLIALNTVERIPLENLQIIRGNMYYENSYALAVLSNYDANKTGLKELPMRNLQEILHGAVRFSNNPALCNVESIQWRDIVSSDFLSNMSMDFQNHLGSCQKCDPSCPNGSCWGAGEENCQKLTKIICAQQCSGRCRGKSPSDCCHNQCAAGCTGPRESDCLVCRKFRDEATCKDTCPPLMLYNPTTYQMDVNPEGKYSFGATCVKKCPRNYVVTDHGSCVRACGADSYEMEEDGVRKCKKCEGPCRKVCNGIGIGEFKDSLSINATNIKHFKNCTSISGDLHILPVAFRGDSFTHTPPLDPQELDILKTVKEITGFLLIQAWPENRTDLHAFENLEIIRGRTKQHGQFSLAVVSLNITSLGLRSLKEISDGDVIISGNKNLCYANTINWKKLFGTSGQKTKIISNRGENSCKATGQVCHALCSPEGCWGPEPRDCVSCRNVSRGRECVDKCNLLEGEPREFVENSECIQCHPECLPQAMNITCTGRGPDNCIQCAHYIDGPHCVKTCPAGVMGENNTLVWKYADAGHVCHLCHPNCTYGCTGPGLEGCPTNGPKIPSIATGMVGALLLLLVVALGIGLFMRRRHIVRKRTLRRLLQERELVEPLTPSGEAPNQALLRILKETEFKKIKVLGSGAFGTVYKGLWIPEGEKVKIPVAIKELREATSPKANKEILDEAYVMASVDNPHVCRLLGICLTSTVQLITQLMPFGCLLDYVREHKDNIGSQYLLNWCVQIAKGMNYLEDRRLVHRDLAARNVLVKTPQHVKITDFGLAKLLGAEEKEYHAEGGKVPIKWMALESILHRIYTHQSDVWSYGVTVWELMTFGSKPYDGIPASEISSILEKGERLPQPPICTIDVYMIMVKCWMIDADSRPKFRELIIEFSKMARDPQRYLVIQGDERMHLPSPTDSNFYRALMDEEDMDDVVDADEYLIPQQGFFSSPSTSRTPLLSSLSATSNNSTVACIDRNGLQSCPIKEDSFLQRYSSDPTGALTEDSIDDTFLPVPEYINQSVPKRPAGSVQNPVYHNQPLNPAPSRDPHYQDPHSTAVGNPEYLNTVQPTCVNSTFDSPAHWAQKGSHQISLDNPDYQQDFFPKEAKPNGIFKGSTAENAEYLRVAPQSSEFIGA
Chain of Torsin-1A-interacting protein 2 (Homo sapiens) (Q8NFQ8 whole entry, looked up): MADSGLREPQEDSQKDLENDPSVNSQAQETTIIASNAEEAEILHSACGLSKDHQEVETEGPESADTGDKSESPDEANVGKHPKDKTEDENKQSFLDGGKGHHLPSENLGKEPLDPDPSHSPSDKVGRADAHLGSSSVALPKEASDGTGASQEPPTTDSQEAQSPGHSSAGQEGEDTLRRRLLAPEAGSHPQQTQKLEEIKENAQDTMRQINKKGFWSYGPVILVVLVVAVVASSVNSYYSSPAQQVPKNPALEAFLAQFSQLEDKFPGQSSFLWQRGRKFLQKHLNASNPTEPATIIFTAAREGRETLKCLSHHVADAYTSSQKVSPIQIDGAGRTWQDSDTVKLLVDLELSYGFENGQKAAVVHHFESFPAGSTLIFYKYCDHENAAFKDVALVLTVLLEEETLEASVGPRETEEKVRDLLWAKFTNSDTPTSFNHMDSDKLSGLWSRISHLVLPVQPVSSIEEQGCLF
Chain of Follistatin-related protein 3 (Homo sapiens) (O95633 whole entry, looked up): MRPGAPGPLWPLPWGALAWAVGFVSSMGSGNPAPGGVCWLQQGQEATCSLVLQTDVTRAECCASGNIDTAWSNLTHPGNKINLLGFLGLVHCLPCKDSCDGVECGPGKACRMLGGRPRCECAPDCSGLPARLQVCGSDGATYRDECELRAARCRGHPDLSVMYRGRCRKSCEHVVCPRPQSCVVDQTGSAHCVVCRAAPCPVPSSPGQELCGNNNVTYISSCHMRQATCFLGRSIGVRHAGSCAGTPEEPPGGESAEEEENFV
Chain of Fibroblast growth factor 10 (Homo sapiens) (O15520 whole entry, looked up): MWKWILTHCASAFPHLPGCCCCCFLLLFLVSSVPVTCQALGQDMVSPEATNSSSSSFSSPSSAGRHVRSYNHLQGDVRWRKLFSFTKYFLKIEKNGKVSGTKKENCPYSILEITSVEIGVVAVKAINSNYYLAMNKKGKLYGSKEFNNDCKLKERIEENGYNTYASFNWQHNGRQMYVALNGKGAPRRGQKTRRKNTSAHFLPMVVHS

SMILES: CCCCCCCCCCC(O)C1C=CC2C(=O)N(c3ccccc3)C(=O)C2N1Nc1ccccc1F (stereo not given)
- composite z-score [1]: 0.545
- z-score [2]: 0.536 (inactive)
- z-score [3]: 0.849 (inactive)
- z-score [4]: 1.62 (inactive)
- composite z-score [5]: 1.59
- z-score [6]: -1.47 (inactive)
- composite z-score [7]: -0.0713
- composite z-score [8]: -1.47
- composite z-score [9]: -0.277
- composite z-score [10]: -0.0576
- composite z-score [11]: 0.565
- composite z-score [12]: 0.0158
- composite z-score [13]: 0.973
- z-score [14]: 1.25 (inactive)
- composite z-score [15]: -0.387
- composite z-score [16]: -0.676
- composite z-score [17]: -0.571
- composite z-score [18]: -0.292
- composite z-score [19]: -0.867
- composite z-score [20]: 1.21

SMILES: COCCOC(=O)N1C(=O)[C@@]2(c3cc(C#CCNC(N)=O)ccc31)[C@H](c1ccc(O)cc1)N1[C@H](c3ccccc3)[C@H](c3ccccc3)OC(=O)[C@H]1[C@@H]2C(N)=O
- composite z-score [1]: -1.22
- z-score [2]: 0.878 (inactive)
- z-score [3]: 0.0929 (inactive)
- z-score [4]: 0.374 (inactive)
- composite z-score [5]: -0.841
- z-score [6]: 1.04 (inactive)
- composite z-score [7]: -0.294
- composite z-score [8]: -1.99
- composite z-score [9]: -1.15
- composite z-score [10]: -0.406
- composite z-score [11]: -0.583
- composite z-score [12]: -0.224
- composite z-score [13]: 0.444
- z-score [14]: 0.00136 (inactive)
- composite z-score [15]: -1.62
- composite z-score [16]: -1.32
- composite z-score [17]: -1.9
- composite z-score [18]: -2.16
- composite z-score [19]: -1.86
- composite z-score [20]: -1.08

SMILES: Nc1cc(Br)ccc1C(=O)O
- composite z-score [1]: 0.409
- z-score [2]: -0.585 (inactive)
- z-score [3]: -1.64 (inactive)
- z-score [4]: -0.0096 (inactive)
- composite z-score [5]: 0.568
- z-score [6]: -1.2 (inactive)
- composite z-score [7]: -0.0664
- composite z-score [8]: 0.136
- composite z-score [9]: 0.332
- composite z-score [10]: -0.0961
- composite z-score [11]: -0.0113
- composite z-score [12]: 0.149
- composite z-score [13]: -0.155
- z-score [14]: -0.00991 (inactive)
- composite z-score [15]: 0.339
- composite z-score [16]: 0.285
- composite z-score [17]: 0.029
- composite z-score [18]: 0.111
- composite z-score [19]: 0.241
- composite z-score [20]: 0.0301

SMILES: CCOC(=O)C=Cc1ccccc1O
- composite z-score [1]: 0.697
- z-score [2]: -23.9 (active)
- z-score [3]: -9.67 (active)
- z-score [4]: -1.89 (inactive)
- composite z-score [5]: 1.44
- z-score [6]: 0.354 (inactive)
- composite z-score [7]: -0.0432
- composite z-score [8]: -0.0491
- composite z-score [9]: 0.947
- composite z-score [10]: 0.0594
- composite z-score [11]: 0.109
- composite z-score [12]: -0.0604
- composite z-score [13]: 0.329
- z-score [14]: -1.74 (inactive)
- composite z-score [15]: 0.278
- composite z-score [16]: 0.513
- composite z-score [17]: 0.363
- composite z-score [18]: 0.435
- composite z-score [19]: -0.0242
- composite z-score [20]: 0.75

SMILES: COCCCNC(=O)[C@@]1(c2ccc([N+](=O)[O-])cc2)CC(=O)N(C(C)C)[C@@H]1c1ccc(CO)cc1
- composite z-score [1]: 0.197
- z-score [2]: -0.411 (inactive)
- z-score [3]: -0.46 (inactive)
- z-score [4]: -0.363 (inactive)
- composite z-score [5]: 0.15
- z-score [6]: 0.409 (inactive)
- composite z-score [7]: 0.701
- composite z-score [8]: -0.363
- composite z-score [9]: -0.617
- composite z-score [10]: -0.071
- composite z-score [11]: 0.0788
- composite z-score [12]: 0.46
- composite z-score [13]: 0.8
- z-score [14]: 0.0532 (inactive)
- composite z-score [15]: -0.512
- composite z-score [16]: -0.63
- composite z-score [17]: 0.608
- composite z-score [18]: 0.373
- composite z-score [19]: 0.289
- composite z-score [20]: 1.07

SMILES: O=C1N(CCS(=O)(=O)c2ccccc2)Cc2ccccc2[C@@H]2OC(c3ccc(OCCCO)cc3)=N[C@]12CCS(=O)(=O)c1ccccc1
- composite z-score [1]: 1.53
- z-score [2]: 2.61 (inactive)
- z-score [3]: 1.97 (inactive)
- z-score [4]: 6.29 (inactive)
- composite z-score [5]: 3.23
- z-score [6]: 0.833 (inactive)
- composite z-score [7]: 0.338
- composite z-score [8]: 1.06
- composite z-score [9]: 1.02
- composite z-score [10]: 0.266
- composite z-score [11]: 1.14
- composite z-score [12]: 0.846
- composite z-score [13]: 0.788
- z-score [14]: -0.42 (inactive)
- composite z-score [15]: 1.46
- composite z-score [16]: 1.32
- composite z-score [17]: 0.89
- composite z-score [18]: 1.48
- composite z-score [19]: 1.46
- composite z-score [20]: 1.22

SMILES: COc1ccc(C(O)C2C=CC3C(=O)N(c4ccccc4)C(=O)C3N2Nc2ccccc2F)cc1 (stereo not given)
- composite z-score [1]: 1.1
- z-score [2]: -0.228 (inactive)
- z-score [3]: 0.575 (inactive)
- z-score [4]: -0.246 (inactive)
- composite z-score [5]: 3.46
- z-score [6]: 0.0902 (inactive)
- composite z-score [7]: 0.183
- composite z-score [8]: 0.164
- composite z-score [9]: 0.842
- composite z-score [10]: -0.0678
- composite z-score [11]: 1.47
- composite z-score [12]: 0.447
- composite z-score [13]: 1
- z-score [14]: 0.747 (inactive)
- composite z-score [15]: 0.111
- composite z-score [16]: 0.102
- composite z-score [17]: -0.296
- composite z-score [18]: 0.0817
- composite z-score [19]: -0.81
- composite z-score [20]: 0.685

SMILES: CC(C)CNC(=O)[C@@]1(c2ccc([N+](=O)[O-])cc2)CC(=O)N(C2CCCCC2)[C@@H]1c1ccc(CO)cc1
- composite z-score [1]: 0.566
- z-score [2]: -0.563 (inactive)
- z-score [3]: -0.514 (inactive)
- z-score [4]: -0.548 (inactive)
- composite z-score [5]: 2.54
- z-score [6]: 0.861 (inactive)
- composite z-score [7]: 0.136
- composite z-score [8]: -0.318
- composite z-score [9]: -0.0858
- composite z-score [10]: -0.0989
- composite z-score [11]: 0.388
- composite z-score [12]: 0.368
- composite z-score [13]: 0.453
- z-score [14]: -0.472 (inactive)
- composite z-score [15]: 0.735
- composite z-score [16]: 0.484
- composite z-score [17]: 0.103
- composite z-score [18]: 0.0017
- composite z-score [19]: -0.362
- composite z-score [20]: 0.517

SMILES: CC(C)C(=C=CC[C@H](O)c1cccc(OCCO)c1)CCO
- composite z-score [1]: 0.801
- z-score [2]: -1.16 (inactive)
- z-score [3]: -0.538 (inactive)
- z-score [4]: -1.42 (inactive)
- composite z-score [5]: 0.228
- z-score [6]: 0.537 (inactive)
- composite z-score [7]: -0.285
- composite z-score [8]: 0.683
- composite z-score [9]: 0.234
- composite z-score [10]: -0.165
- composite z-score [11]: 0.899
- composite z-score [12]: -0.363
- composite z-score [13]: -0.148
- z-score [14]: -1.02 (inactive)
- composite z-score [15]: 1.18
- composite z-score [16]: -0.739
- composite z-score [17]: -0.209
- composite z-score [18]: -0.0067
- composite z-score [19]: -0.264
- composite z-score [20]: 0.148

SMILES: COC(=O)C1N=C(c2ccc(OCCCO)cc2)N(c2ccccc2)O1 (stereo not given)
- composite z-score [1]: 0.433
- z-score [2]: -0.686 (inactive)
- z-score [3]: -1.16 (inactive)
- z-score [4]: -0.417 (inactive)
- composite z-score [5]: 2.07
- z-score [6]: 0.267 (inactive)
- composite z-score [7]: 0.156
- composite z-score [8]: 0.981
- composite z-score [9]: 0.698
- composite z-score [10]: 0.271
- composite z-score [11]: 1.05
- composite z-score [12]: 0.947
- composite z-score [13]: 1.11
- z-score [14]: -0.155 (inactive)
- composite z-score [15]: 1.48
- composite z-score [16]: 1.22
- composite z-score [17]: 0.172
- composite z-score [18]: 0.864
- composite z-score [19]: 0.604
- composite z-score [20]: 0.453
